Where a name gives a salt, the structure may show the parent alone.
System: OVCAR4
Test: Euclidean distance of Cell Painting phenotypic profile (signed KS, 77 features) to DMSO centroid (dimensionless distance); 5 or 10 uM (library dependent); higher = stronger phenotypic change vs DMSO (phenoactivity)
Conditions: 48 h
Outline: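 Phenoactivity is defined as the Euclidean distance from a compound profile to the median vehicle profile. Each profile comprised 77 Harmony features, scored as signed Kolmogorov-Smirnov statistics versus same-plate vehicle wells, then plate-position corrected, correlation-weighted and replicate-averaged at the top dose. Five cancer lines and one healthy fibroblast line were exposed to library compounds for 48 h at 10 or 5 uM (0.1% DMSO final).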

Row | SMILES | Euclidean distance
1 | COc1cc([C@@H]2c3cc4c(cc3[C@@H](O[C@@H]3O[C@@H]5CO[C@@H](C)O[C@H]5[C@H](O)[C@H]3O)[C@H]3COC(=O)[C@H]23)OCO4)cc(OC)c1O [Etoposide] | 3.21
2 | O=C(c1ccc(F)c(F)c1Nc1ccc(I)cc1F)N1CC(O)([C@@H]2CCCCN2)C1 [Cobimetinib (GDC-0973. RG7420)] | 2.85
3 | Cc1c(F)cccc1NC(=O)Nc1ccc(Cl)c(S(=O)(=O)[C@H]2CCCNC2)c1O | 1.49
4 | Nc1nc2[nH]cc(CCc3ccc(C(=O)N[C@@H](CCC(=O)O)C(=O)O)cc3)c2c(=O)[nH]1 [Pemetrexed] | 3.1
5 | COc1ccccc1N1CCN(CCN2C(=O)CC3(CCCC3)CC2=O)CC1 | 1.54
6 | CC[C@H]1OC(=O)[C@@](C)(F)C(=O)[C@H](C)[C@@H](O[C@@H]2O[C@H](C)C[C@H](N(C)C)[C@H]2O)[C@](C)(OC)C[C@@H](C)C(=O)[C@H](C)[C@H]2N(CCCCn3cc(-c4cccc(N)c4)nn3)C(=O)O[C@]12C [Solithromycin] | 0.99
7 | C[C@]12CC[C@@H]3c4ccc(O)cc4CC[C@H]3[C@@H]1CCC2=O [Estrone] | 0.764
8 | Oc1c2ccccc2c2c3c(cccc13)N=N2 | 0.655
9 | C=C1/C(=C\C=C2/CCC[C@]3(C)[C@@H]([C@H](C)CCCC(C)(C)O)CC[C@@H]23)C[C@@H](O)C[C@@H]1O [Calcitriol] | 1.36
10 | Cc1c(-c2cnccn2)ssc1=S [Oltipraz] | 1.3
11 | Cc1c(Nc2ncccc2C(=O)O)cccc1C(F)(F)F [Flunixin Meglumin] | 1.88
12 | CO/N=C(\C(=O)N[C@@H]1C(=O)N2C(C(=O)O)=C(COC(C)=O)CS[C@H]12)c1csc(N)n1 [Cefotaxime sodium] | 0.706
13 | c1coc(CNc2ncnc3[nH]cnc23)c1 [Kinetin] | 1.72
14 | CC[C@]1(O)C[C@H]2CN(CCc3c([nH]c4ccccc34)[C@@](C(=O)OC)(c3cc4c(cc3OC)N(C=O)[C@H]3[C@@](O)(C(=O)OC)[C@H](OC(C)=O)[C@]5(CC)C=CCN6CC[C@]43[C@@H]65)C2)C1 [Vincristine] | 2.86
15 | Nc1ncnc2c1ncn2[C@@H]1O[C@H](CO)[C@@H](O)[C@@H]1O [Vidarabine monohydrate] | 1.18
16 | COCCCN1CCC(NC(=O)c2cc(Cl)c(N)c3c2OCC3)CC1 [Prucalopride Succinat] | 0.827
17 | OC(CCCN1CCCCC1)(c1ccccc1)c1ccccc1 [Diphenidol HCl] | 1.09

Row | SMILES | Euclidean distance
18 | CN(C)CC/C=C1/c2ccccc2COc2ccc(CC(=O)O)cc21 [Olopatadine HCl] | 0.734
19 | NC(=O)c1cnccn1 [Pyrazinamide] | 1.13
20 | CC(C)NCC(O)c1ccc(O)c(O)c1 (stereo not drawn) [Isoproterenol sulfate dihydrate] | 0.894
21 | Cc1cc(F)c(Nc2ncnc3cc(OCc4ccccc4)ccc23)cc1O | 0.745
22 | CCCCCCCCCC(=O)CC(O)S(=O)(=O)O (stereo not drawn) [Sodium Houttuyfonate] | 1.66
23 | Oc1c(Br)cc(Br)c2cccnc12 [Broxyquinoline] | 0.981
24 | Nc1ccn([C@H]2CC[C@@H](CO)O2)c(=O)n1 [Zalcitabine] | 1.13
25 | Cc1cccc(-c2[nH]c(C(C)(C)C)nc2-c2ccc3nccnc3c2)n1 | 0.948
26 | O=C(CCCCCN1C(=O)c2cccc3cccc(c23)C1=O)NO [Scriptaid] | 3.33
27 | C[C@]12CCC3=C4CCC(=O)C=C4CC[C@H]3[C@@H]1CC[C@@]2(O)CC#N [Dienogest] | 1.39
28 | O=C(O)[C@@H](S)[C@@H](S)C(=O)O [Succimer] | 1.55
29 | Cc1c(-c2ccc(O)cc2)n(Cc2ccc(OCCN3CCCCCC3)cc2)c2ccc(O)cc12 [Bazedoxifene HCl] | 4.32
30 | Nc1ccn([C@@H]2O[C@H](CO)[C@@H](O)[C@@H]2O)c(=O)n1 [Cytarabine] | 3.15
31 | COc1cnc(NS(=O)(=O)c2ccc(N)cc2)nc1 [Sulfameter] | 1.5
32 | CC(C)c1ccc2oc3nc(N)c(C(=O)O)cc3c(=O)c2c1 [Amlexanox] | 0.738
33 | CCCN1C[C@H](C)[C@@H](O)[C@](C)(O)[C@@H](CC)OC(=O)[C@H](C)[C@@H](O[C@H]2C[C@@](C)(OC)[C@@H](O)[C@H](C)O2)[C@H](C)[C@@H](O[C@@H]2O[C@H](C)C[C@H](N(C)C)[C@H]2O)[C@](C)(O)C[C@H]1C [Gamithromycin] | 1.05

Source: the supplement of paper PMC10127200
